# Source: PubChem BioAssay (Tox21)
# Values joined by “and” are separate entries in the source; they are usually repeats but may differ in a detail not shown here. Equal entries are not always repeated. Results filed as inconclusive are left out. A call without a number means that no potency is given here. The source holds several records for some structures; these can differ, active in one and inactive in another. Active and inactive are the calls of the source. Unless noted, calls follow the shape of the full dose curve.
# Columns and labels:
# [1] = Nuclear factor erythroid 2-related factor 2/antioxidant responsive element (Nrf2/ARE) small molecule agonists: qHTS cell viability counter screen in human keratinocytes (AID 1919968; active = well fitted curve in the direction sought with a large enough effect in the repeat runs; an effect the other way counts as inactive or inconclusive; also: nearly all actives have a fitted effect of over 55% in size)
# Method in brief: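 Viability counter-screen: KeratinoSens reporter cells, DMSO-delivered compounds, 23 h at 37 C, CellTiter-Fluor fluorescence.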
# [2] = molecular target: Gonadotropin-releasing hormone receptor (Homo sapiens) (UniProt P30968); assay: Human gonadotropin-releasing hormone receptor (GnRHR) small molecule agonists, calcium flux assay in GnRHR-HEK293 cells (AID 1920063); also: nearly all actives have a fitted effect of over 35% in size
# Chain of Gonadotropin-releasing hormone receptor (Homo sapiens) (P30968 whole entry, looked up): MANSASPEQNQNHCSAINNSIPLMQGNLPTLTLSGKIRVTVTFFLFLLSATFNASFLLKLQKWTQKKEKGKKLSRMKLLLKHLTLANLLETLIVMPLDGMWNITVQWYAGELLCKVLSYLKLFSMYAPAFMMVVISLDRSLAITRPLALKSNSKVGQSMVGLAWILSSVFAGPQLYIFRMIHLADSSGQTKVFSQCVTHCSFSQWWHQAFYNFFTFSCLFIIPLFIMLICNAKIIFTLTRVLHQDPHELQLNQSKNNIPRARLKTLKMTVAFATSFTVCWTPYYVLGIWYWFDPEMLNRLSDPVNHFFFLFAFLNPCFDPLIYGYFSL
# Method in brief: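 Tox21-format agonist screen using human GnRHR-expressing HEK293 cells and a fluorescent calcium dye; kinetic 3-min fluorescence reading after compound addition, 15-point concentration series run in triplicate.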
# [3] = molecular target: KiSS-1 receptor (Homo sapiens) (UniProt Q969F8); assay: Human kisspeptin (KISS1R) small molecule agonists, calcium flux assay in KISS1R-HEK293 cells (AID 1920064; active = well fitted curve in the direction sought with a large enough effect in the repeat runs; an effect the other way counts as inactive or inconclusive)
# Chain of KiSS-1 receptor (Homo sapiens) (Q969F8 whole entry, looked up): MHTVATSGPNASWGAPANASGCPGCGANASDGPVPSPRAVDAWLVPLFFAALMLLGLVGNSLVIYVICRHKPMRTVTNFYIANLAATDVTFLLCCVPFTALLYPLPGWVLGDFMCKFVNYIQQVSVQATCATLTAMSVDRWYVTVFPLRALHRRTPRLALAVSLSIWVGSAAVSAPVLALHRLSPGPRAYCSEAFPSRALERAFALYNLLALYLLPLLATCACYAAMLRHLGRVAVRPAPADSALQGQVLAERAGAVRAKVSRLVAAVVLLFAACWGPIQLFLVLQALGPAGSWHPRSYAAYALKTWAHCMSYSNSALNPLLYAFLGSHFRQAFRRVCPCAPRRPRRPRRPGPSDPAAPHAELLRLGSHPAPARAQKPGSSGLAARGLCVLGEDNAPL
# Method in brief: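 Intracellular calcium mobilization in KISS1R-HEK293 cells was recorded by fluorescence (Ex/Em 480/540) for 3 min following compound addition to cells pre-loaded 1 h with calcium dye.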
# [4] = G protein-coupled receptor (GPCR) small molecule agonists, calcium flux assay: HEK293 wild type cell line counter screen (AID 1920065)
# Method in brief: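 In this agonist-mode screen, ATP is the positive control and DMSO the vehicle. Cells grow 18 h before a 1 h dye incubation at 37 C; signal is taken at Ex/Em 480/540 over 3 min.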
# [5] = p53 small molecule agonists, cell-based qHTS assay with human liver microsomes: qHTS cell viability counter screen (AID 1963579); also: nearly all actives have a fitted effect of over 45% in size
# Method in brief: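 In this multiplexed counter screen, the reporter plates were subsequently treated with CellTiter-Glo so that cell viability, reflected by luminescence, could be recorded for p53RE-bla cells dosed 16 h with compounds under microsomal activation (HLM and NADPH).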
# [6] = p53 small molecule agonists, cell-based qHTS assay with rat liver microsomes: qHTS cell viability counter screen (AID 1963580); also: nearly all actives have a fitted effect of over 45% in size
# Method in brief: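 p53RE-bla HCT-116 cells (4,000/well) rested 5 h at 37 C, then given Tox21 compounds in DMSO with rat liver microsomes (0.5 mg/mL final) plus NADPH (0.5 mg/mL final) for 16 h at 37 C. Viability read by CellTiter-Glo luminescence after 30 min at room temperature.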
# [7] = p53 small molecule agonists, cell-based qHTS assay: qHTS cell viability counter screen (AID 1963581); also: nearly all actives have a fitted effect of over 45% in size
# Method in brief: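 Compounds are pinned onto HCT-116 p53RE-bla cells and left 16 h at 37 C. Following the reporter FRET read, ATP is quantified by CellTiter-Glo luminescence after 30 min at room temperature.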
# [8] = molecular target: 5-hydroxytryptamine receptor 2A (Homo sapiens) (UniProt P28223); assay: 5-hydroxytryptamine receptor 2A (HTR2A) small molecule antagonists, cell-based qHTS assay (AID 1963586); also: nearly all actives have a fitted effect of over 45% in size
# Chain of 5-hydroxytryptamine receptor 2A (Homo sapiens) (P28223 whole entry, looked up): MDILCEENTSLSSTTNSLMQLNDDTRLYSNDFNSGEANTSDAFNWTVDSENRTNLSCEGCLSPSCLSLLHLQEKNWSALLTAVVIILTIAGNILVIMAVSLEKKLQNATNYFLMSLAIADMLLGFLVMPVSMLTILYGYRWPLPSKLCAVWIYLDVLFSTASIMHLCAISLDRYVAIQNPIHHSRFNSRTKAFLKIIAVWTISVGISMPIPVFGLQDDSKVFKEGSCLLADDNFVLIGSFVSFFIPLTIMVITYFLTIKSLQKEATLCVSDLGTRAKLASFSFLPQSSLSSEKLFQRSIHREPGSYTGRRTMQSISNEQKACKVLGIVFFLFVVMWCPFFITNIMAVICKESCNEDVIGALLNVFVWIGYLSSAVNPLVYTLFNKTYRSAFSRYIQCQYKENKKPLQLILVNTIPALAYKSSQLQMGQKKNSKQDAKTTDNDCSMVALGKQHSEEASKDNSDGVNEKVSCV
# Method in brief: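 Antagonist-mode intracellular calcium assay: DOI (4 nM) added after 5 min compound pre-incubation at room temperature to dye-loaded HTR2A-CHO cells. Fluorescence followed for 3 min, sampled every second.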
# [9] = molecular target: Muscarinic acetylcholine receptor M1 (Homo sapiens) (UniProt P11229); assay: Cholinergic receptor muscarinic 1 (CHRM1) small molecule antagonists, cell-based qHTS assay (AID 1963588); also: nearly all actives have a fitted effect of over 40% in size; also: potency is read from the fitted curve at half-maximal effect
# Chain of Muscarinic acetylcholine receptor M1 (Homo sapiens) (P11229 whole entry, looked up): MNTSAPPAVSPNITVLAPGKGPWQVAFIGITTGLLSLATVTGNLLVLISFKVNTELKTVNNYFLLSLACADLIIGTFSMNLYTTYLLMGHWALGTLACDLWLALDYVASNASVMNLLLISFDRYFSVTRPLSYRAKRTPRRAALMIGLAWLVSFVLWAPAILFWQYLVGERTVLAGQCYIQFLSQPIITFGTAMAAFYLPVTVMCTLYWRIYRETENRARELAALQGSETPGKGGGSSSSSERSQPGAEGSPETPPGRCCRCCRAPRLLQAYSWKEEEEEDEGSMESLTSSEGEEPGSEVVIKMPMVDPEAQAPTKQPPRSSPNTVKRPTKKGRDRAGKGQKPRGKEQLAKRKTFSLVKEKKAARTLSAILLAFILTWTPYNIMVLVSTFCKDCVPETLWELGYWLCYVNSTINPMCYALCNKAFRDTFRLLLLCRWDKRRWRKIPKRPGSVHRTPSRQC
# Method in brief: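 CHRM1-CHO calcium-flux assay, antagonist mode. Cells were seeded 18 h, dye-loaded 1 h at 37 C and given compound for 5 min at RT, then acetylcholine was added at 50nM. FDSS fluorescence was read 3 min; 15 concentrations, three runs.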
# [10] = molecular target: Muscarinic acetylcholine receptor M1 (Homo sapiens) (UniProt P11229); assay: Cholinergic receptor muscarinic 1 (CHRM1) small molecule agonists, cell-based qHTS assay (AID 1963589); also: nearly all actives have a fitted effect of over 35% in size
# Method in brief: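 Stable CHRM1-CHO cells (human receptor) were incubated 18 h, dye-loaded for 1 h at 37 C and exposed to test compounds for agonist activity, with calcium-dependent fluorescence followed kinetically.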
# [11] = molecular target: Beta-2 adrenergic receptor (Homo sapiens) (UniProt P07550); assay: Adrenergic beta2 receptor (ADRB2) small molecule antagonists, cell-based qHTS assay (AID 1963592); also: series mostly up to about 92 µM; nearly all actives have a fitted effect of over 50% in size
# Chain of Beta-2 adrenergic receptor (Homo sapiens) (P07550 whole entry, looked up): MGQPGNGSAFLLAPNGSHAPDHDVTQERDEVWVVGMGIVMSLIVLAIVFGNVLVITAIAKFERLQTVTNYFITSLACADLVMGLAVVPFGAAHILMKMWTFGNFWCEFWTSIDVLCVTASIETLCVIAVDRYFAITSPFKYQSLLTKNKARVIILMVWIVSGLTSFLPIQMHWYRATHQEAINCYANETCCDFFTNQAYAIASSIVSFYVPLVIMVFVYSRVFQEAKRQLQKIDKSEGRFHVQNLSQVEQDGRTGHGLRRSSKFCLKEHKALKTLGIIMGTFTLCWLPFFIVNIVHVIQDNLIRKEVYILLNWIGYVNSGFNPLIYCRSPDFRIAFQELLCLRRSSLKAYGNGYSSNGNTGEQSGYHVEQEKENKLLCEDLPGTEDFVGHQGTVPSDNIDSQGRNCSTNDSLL
# Method in brief: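 Cells (CHO, stable ADRB2 overexpression) incubated 18-20hr at 37C; compounds added from DMSO; agonist mix (1nM isoproterenol, 100uM IBMX, 25uM Ro-20-1724) added; 0.5hr RT; d2-cAMP and anti-cAMP-cryptate added; 1hr RT; 665/615 nm read.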
# [12] = molecular target: D(2) dopamine receptor (Homo sapiens) (UniProt P14416); assay: Dopamine D2 receptor (DRD2) small molecule agonists, cell-based qHTS assay (AID 1963594); also: nearly all actives have a fitted effect of over 35% in size
# Chain of D(2) dopamine receptor (Homo sapiens) (P14416 whole entry, looked up): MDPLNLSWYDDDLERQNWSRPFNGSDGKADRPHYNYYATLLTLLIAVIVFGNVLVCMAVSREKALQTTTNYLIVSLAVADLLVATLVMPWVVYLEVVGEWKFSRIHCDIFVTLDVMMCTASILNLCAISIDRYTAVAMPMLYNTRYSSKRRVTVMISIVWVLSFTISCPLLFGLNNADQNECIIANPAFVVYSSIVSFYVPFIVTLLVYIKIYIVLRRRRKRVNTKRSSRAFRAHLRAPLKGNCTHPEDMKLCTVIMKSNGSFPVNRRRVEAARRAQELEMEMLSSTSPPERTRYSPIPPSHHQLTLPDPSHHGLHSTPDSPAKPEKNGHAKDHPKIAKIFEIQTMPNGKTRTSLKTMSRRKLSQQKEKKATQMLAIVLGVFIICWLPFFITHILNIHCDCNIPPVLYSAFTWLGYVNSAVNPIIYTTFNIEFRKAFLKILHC
# Method in brief: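 HEK293 cells stably expressing DRD2 were cultured 24 h at 37 C, then given Ro20-1724 (0.1 mM final) and compounds for 10 min at room temperature. NKH477 (200nM) was then added for 30 min. cAMP was read by HTRF.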
# [13] = molecular target: D(2) dopamine receptor (Homo sapiens) (UniProt P14416); assay: Dopamine D2 receptor (DRD2) small molecule antagonists, cell-based qHTS assay (AID 1963595; active = well fitted inhibition curve with a large enough effect in the signal ratio in the repeat runs, with a control signal flat; the % refers to the signal ratio)
# Method in brief: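 Cells were plated and grown for 24 h at 37 °C. Ro20-1724 (0.1 mM final) went in first, then compound for 10 min. NKH477 (200 nM) with quinpirole (12 nM) followed for 30 min at RT, then HTRF detection reagents for 1 h.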
# [14] = p53 small molecule agonists, cell-based qHTS assay with human liver microsomes (AID 1963577); also: potency is read from the fitted curve at half-maximal effect;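 as to activation: p53 response element beta-lactamase reporter cells with liver microsomes plus NADPH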
# Method in brief: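 16 h, 37 C exposure of p53RE-bla cells to compounds with human liver microsomes and NADPH (0.5 mg/mL final each); detection via LiveBLAzer mixture, 2 h dark at room temperature.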
# [15] = p53 small molecule agonists, cell-based qHTS assay with rat liver microsomes (AID 1963578); also: potency is read from the fitted curve at half-maximal effect
# Method in brief: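 With rat liver microsomes and NADPH present (0.5 mg/mL final each), p53RE-bla cells are treated with compound for 16 h at 37 C. LiveBLAzer detection mixture is then applied for 2 h at room temperature in the dark.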
# [16] = p53 small molecule agonists, cell-based qHTS assay (AID 1963582; active = well fitted activation curve with a large enough effect in the signal ratio in the repeat runs, not every such curve was filed as active; the % refers to the signal ratio)
# Method in brief: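 Agonist activity was scored from beta-lactamase FRET fluorescence in p53RE-bla cells treated 16 h at 37 C with compounds in DMSO, substrate incubation being 2 h at room temperature.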
# [17] = molecular target: 5-hydroxytryptamine receptor 2A (Homo sapiens) (UniProt P28223); assay: 5-hydroxytryptamine receptor 2A (HTR2A) small molecule agonists, cell-based qHTS assay (AID 1963587); also: nearly all actives have a fitted effect of over 30% in size
# Method in brief: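 HTR2A-CHO cells, plated 18 h at 37 C/5% CO2, dye-loaded 1 h at 37 C; compounds in DMSO added by pin tool (agonist mode). Intracellular calcium flux read as kinetic fluorescence on FDSS over 2 min at 1 s intervals.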
# [18] = cAMP Responsive Elements (CRE) small molecule agonists, cell-based qHTS assay (AID 1963590)
# Method in brief: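 FRET-based beta-lactamase readout (LiveBLAzer B/G, 2 h RT) quantified CRE activation in HEK 293T CRE-bla cells after 3 h treatment with DMSO-dissolved compounds.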
# [19] = cAMP Responsive Elements (CRE) small molecule antagonists, cell-based qHTS assay (AID 1963591; active = well fitted inhibition curve with a large enough effect in the signal ratio in the repeat runs, not every such curve was filed as active; the % refers to the signal ratio)
# Method in brief: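 qHTS in CRE-bla HEK 293T cells: compound in DMSO, then 0.25 uM NKH477 (final), 3 h at 37 °C/5% CO2; beta-lactamase FRET read-out after 2 h substrate incubation.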
# [20] = molecular target: Beta-2 adrenergic receptor (Homo sapiens) (UniProt P07550); assay: Adrenergic beta2 receptor (ADRB2) small molecule agonists, cell-based qHTS assay (AID 1963593);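 also: CHO cells stably overexpressing human ADRB2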
# Method in brief: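 CHO cells stably over-expressing ADRB2 were plated overnight at 37C, then dosed with compounds plus a stimulation mix containing 100uM IBMX and 25uM Ro-20-1724 for 0.5hr at room temperature. cAMP was measured by HTRF competition, 1hr.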
SMILES,Potency [1],Potency [2],Potency [3],Potency [4],Potency [5],Potency [6],Potency [7],Potency [8],Potency [9],Potency [10],Potency [11],Potency [12],Potency [13],Potency [14],Potency [15],Potency [16],Potency [17],Potency [18],Potency [19],Potency [20]
c1ccc2c(c1)ccc1ncccc12,inactive,inactive,inactive,inactive,inactive,inactive,inactive,inactive,inactive,inactive,inactive,inactive,inactive,–,–,–,–,–,–,–
Cc1ccc(N=Nc2c(O)ccc3ccccc23)c(C)c1,inactive,inactive,inactive,inactive,inactive,–,inactive,inactive,inactive,inactive,inactive,inactive,inactive,inactive,inactive,inactive,inactive,inactive,inactive,inactive
COc1ccc(N)c(C)c1,inactive,inactive,inactive,inactive,inactive,inactive,inactive,inactive,inactive,inactive,–,inactive,inactive,–,–,–,–,inactive,inactive,inactive
Cn1c(=O)c2c(ncn2C)n(C)c1=O,inactive,inactive,inactive,inactive,–,inactive,inactive,–,–,–,inactive,inactive,inactive,inactive,inactive,inactive,–,inactive,inactive,–
CCOc1cc(NC(C)=O)ccc1C(=O)OC,inactive,inactive,inactive,inactive,inactive,–,inactive,inactive,inactive,inactive,inactive,inactive,inactive,inactive,inactive,inactive,inactive,–,inactive,inactive
NCCNCCNCCN,inactive,inactive,inactive,inactive,inactive,–,inactive,inactive,inactive,inactive,inactive,inactive,inactive,inactive,inactive,inactive,inactive,inactive,inactive,inactive
Cc1c(N)cccc1C(F)(F)F,inactive,inactive,inactive,inactive,–,inactive,inactive,inactive,inactive,inactive,inactive,inactive,inactive,inactive,inactive,inactive,inactive,inactive,inactive,–
O=c1n(CCCN2CCN(c3cccc(Cl)c3)CC2)nc2ccccn12,inactive,inactive,inactive,inactive,inactive,inactive,inactive,–,–,–,inactive,–,–,inactive,–,inactive,–,inactive,–,–
COC(=O)OC,inactive,inactive,inactive,inactive,inactive,inactive,–,inactive,inactive,–,inactive,inactive,inactive,inactive,inactive,inactive,inactive,inactive,inactive,inactive
OC[C@H]1O[C@@H](O[C@H]2[C@H](O)[C@@H](O)[C@H](O)O[C@@H]2CO)[C@H](O)[C@@H](O)[C@H]1O,inactive,inactive,inactive,inactive,–,inactive,inactive,inactive,inactive,inactive,inactive,inactive,inactive,inactive,inactive,inactive,inactive,inactive,inactive,inactive
CCCC(C)CO (stereo not drawn),inactive,inactive,inactive,inactive,inactive,inactive,inactive,inactive,inactive,inactive,inactive,inactive,inactive,–,inactive,inactive,inactive,inactive,inactive,inactive
CCN(CC)CCNC(=O)c1ccc(N)cc1,inactive,inactive,inactive,inactive,inactive,inactive,inactive,–,–,–,inactive,inactive,inactive,–,–,–,–,inactive,inactive,inactive
CCCSc1ccc2nc(NC(=O)OC)[nH]c2c1,inactive,inactive,inactive,inactive,inactive,inactive,–,–,–,–,inactive,inactive,inactive,inactive,inactive,–,–,–,inactive,inactive
C=CC(C)(O)CC/C=C(\C)CCC=C(C)C (stereo not drawn),inactive,inactive,inactive,inactive,–,inactive,inactive,inactive,inactive,–,inactive,inactive,inactive,inactive,inactive,inactive,inactive,inactive,inactive,inactive
Nc1c2ccccc2nc2ccccc12,inactive,inactive,inactive,inactive,inactive,–,inactive,inactive,14.7 µM (active) and inactive,inactive,inactive,inactive,inactive,11.3 µM (active) and 19.9 µM (active),40.3 µM (active),–,inactive,–,–,–
CN1CCOCC1,inactive,inactive,inactive,inactive,inactive,–,inactive,inactive,inactive,inactive,inactive,inactive,inactive,–,inactive,inactive,inactive,inactive,inactive,inactive
CCC(C)=O,inactive,inactive,inactive,inactive,inactive,inactive,–,inactive,–,inactive,inactive,inactive,inactive,inactive,inactive,inactive,inactive,inactive,inactive,inactive
ClC/C=C\CCl,inactive,inactive,inactive,inactive,inactive,–,inactive,inactive,inactive,inactive,inactive,inactive,inactive,inactive,inactive,inactive,–,inactive,inactive,inactive
CCCc1ccccc1,inactive,inactive,inactive,inactive,inactive,–,–,inactive,inactive,inactive,inactive,inactive,inactive,inactive,inactive,inactive,inactive,inactive,inactive,–
O=C(C(=O)c1ccccc1)c1ccccc1,inactive,inactive,inactive,inactive,inactive,inactive,inactive,inactive,inactive,inactive,inactive,inactive,inactive,–,inactive,inactive,–,inactive,inactive,inactive
CCCCCC/C(C=O)=C\c1ccccc1,inactive,inactive,inactive,inactive,inactive,inactive,inactive,inactive,–,inactive,inactive,inactive,inactive,–,–,–,inactive,inactive,inactive,inactive
CN1CCCC1=O,inactive,inactive,inactive,inactive,inactive,inactive,inactive,inactive,inactive,–,inactive,inactive,inactive,–,inactive,inactive,inactive,inactive,inactive,inactive
NC(=O)c1ccc([N+](=O)[O-])cc1,inactive,inactive,inactive,inactive,inactive,inactive,inactive,inactive,inactive,inactive,inactive,inactive,inactive,inactive,–,inactive,inactive,inactive,inactive,–
OCc1ccccc1,inactive,inactive,inactive,inactive,inactive,inactive,inactive,–,–,–,–,–,inactive,–,–,–,–,inactive,inactive,inactive
CCCN[C@H]1CCc2nc(N)sc2C1,inactive,inactive,inactive,inactive,inactive,inactive,inactive,inactive,inactive,inactive,inactive,–,–,inactive,–,inactive,–,inactive,inactive,inactive
C1=CCC2CC=CC2C1 (stereo not drawn),inactive,inactive,inactive,inactive,inactive,–,inactive,inactive,3.34 µM (active),inactive,inactive,inactive,inactive,inactive,inactive,inactive,inactive,inactive,inactive,inactive
CC1CC(O)CC(C)(C)C1 (stereo not drawn),inactive,inactive,inactive,inactive,–,inactive,–,inactive,inactive,–,inactive,inactive,–,inactive,inactive,inactive,inactive,inactive,inactive,inactive
C[C@]12CC[C@@H]3c4ccc(O)cc4CC[C@H]3[C@@H]1CCC2=O,inactive,inactive,inactive,inactive,inactive,inactive,inactive,–,–,–,inactive,inactive,inactive,–,–,–,–,–,inactive,–
CC(=O)OCc1ccco1,inactive,inactive,inactive,inactive,inactive,inactive,inactive,inactive,inactive,–,inactive,inactive,inactive,–,–,–,inactive,inactive,–,–
Nc1cccc2c1CN(C1CCC(=O)NC1=O)C2=O (stereo not drawn),inactive,inactive,inactive,inactive,inactive,–,inactive,inactive,inactive,inactive,inactive,inactive,inactive,inactive,–,inactive,inactive,inactive,inactive,inactive
